Data published in PubChem BioAssay.
Active and inactive are the calls of the source.

Experiments:
[1] = test system: PRMT1 (protein arginine N-methyltransferase 1); assay: PRMT1 binders on small-molecule microarrays, primary screen, biochemical, small-molecule microarray, 635 nm fluorescence (AID 1088); settings: small-molecule microarray binding, higher = more signal;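 also: binding of Prmt1 protein to compounds spotted on small-molecule microarray slides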
[2] = yeast growth modulation, basal conditions, primary screen, YJM789 clinical isolate, OD600, 24 h (AID 1089);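 also: growth of clinical yeast isolate S. cerevisiae YJM 789 seeded 1000 cells per well; test concentration not given here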; settings: S. cerevisiae YJM789 growth, higher = more signal, called active from +8 up or from −8 down
[3] = fission yeast growth modulation, primary screen, strain 972, OD600, 24 h, no modulator (AID 1090);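 also: basal condition with compound alone and no growth modifier present; test concentration not given here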; settings: S. pombe 972 growth, higher = more signal, called active from +8 up or from −8 down
[4] = S. cerevisiae growth modulation with rapamycin, primary screen, strain BY4716, OD600, 96 h (AID 1091); settings: higher = more signal, called active from +8 up or from −8 down; also: test concentration not given here
[5] = target: Torsin-1A-interacting protein 2 (Homo sapiens) (UniProt Q8NFQ8); assay: LULL1 binders on small-molecule microarray, primary screen, cell lysate, human LULL1 lysate, 635/667 nm fluorescence (AID 1092); settings: hLULL1 lysate binding, 635 nm fluorescence, higher = more signal;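 also: probe is lysate of COS7 cells overexpressing human LULL1; score merges per-feature 667 nm fluorescence with signal-to-noise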
[6] = E. coli growth modulation, two-sided OD650, primary screen, E. coli filamentation project, strain DRC41, 24 h (AID 1093); settings: OD650, 24 h, higher = more signal, called active from +8 up or from −8 down;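 also: MC1000 strain lacking acrAB efflux and sulA so SOS filamentation is blocked; test concentration not given here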
[7] = small-molecule microarray binders of probe aLefty2, primary screen, biochemical, biotinylated probe, 635/667 nm fluorescence (AID 1094); settings: higher = more signal;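 also: score merges spot fluorescence near 667 nm with spot signal-to-noise ratio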
[8] = test system: Noggin (protein binding on small-molecule microarray); assay: Noggin binders on small-molecule microarray, primary screen, biochemical, 635/667 nm fluorescence (AID 1095); settings: 635 nm fluorescence, higher = more signal;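 also: score merges 667 nm feature fluorescence with signal to noise over triplicate slides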
[9] = target: Neurogenic locus notch homolog protein 3 (Homo sapiens) (UniProt Q9UM47); assay: NOTCH3 binders on small-molecule microarray, primary screen, biochemical, 635/667 nm fluorescence (AID 1096); settings: NOTCH3 binding, 635 nm fluorescence, higher = more signal
[10] = small-molecule microarray binders of probe aEGFR, primary screen, biochemical, biotinylated probe, 635/667 nm fluorescence (AID 1097); settings: higher = more signal;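 also: probe is a biotinylated anti-EGFR antibody binding compounds printed on slides; score combines fluorescence near 667 nm and signal to noise of each spot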
[11] = test system: Plasmodium falciparum Sir2 (PF13_0152, Sir2A); assay: pfSir2 binders on small-molecule microarrays, primary screen, biochemical, small-molecule microarray, 635 nm fluorescence (AID 1098); settings: small-molecule microarray binding, fluorescence 635 nm; higher = more signal;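 also: score merges spot fluorescence intensity with its signal-to-noise ratio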
[12] = small-molecule microarray binders of probe aDKK1, primary screen, biochemical, biotinylated probe, 635/667 nm fluorescence (AID 1099); settings: higher = more signal;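 also: score merges 667nm spot fluorescence with signal to noise across triplicate slides; reference of the scale not given here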
[13] = small-molecule microarray binders of probe aCHRDL2, primary screen, biochemical, biotinylated probe, 635/667 nm fluorescence (AID 1100); settings: higher = more signal
[14] = splicing luciferase reporter signal modulators, primary screen, spliceosome inhibition project, cell-based, HEK293, splice +/- reporter (AID 1101); settings: luminescence, 24 h, higher = more signal, called active from +8 up or from −8 down;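 also: HEK293 cells carrying a splicing-competent luciferase reporter gene; test concentration not given here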
[15] = target: Fibroblast growth factor 10 (Homo sapiens) (UniProt O15520); assay: FGF10 binders on small-molecule microarrays, primary screen, biochemical, small-molecule microarray, 635 nm fluorescence (AID 1102); settings: FGF10 binding, fluorescence 635 nm, higher = more signal
[16] = test system: glycogen synthase kinase-3 (GSK3A per assay name; protocol says GSK3B); assay: GSK3 binders on small-molecule microarrays, primary screen, biochemical, small-molecule microarray, 635 nm fluorescence, GSK3A (AID 1103); settings: small-molecule microarray binding, fluorescence 635 nm; higher = more signal; also: the record names both GSK3A and GSK3B
[17] = target: Epidermal growth factor receptor (Homo sapiens) (UniProt P00533); assay: EGFR binders on small-molecule microarrays, primary screen, biochemical, small-molecule microarray, 635 nm fluorescence (AID 1104); settings: EGFR binding, higher = more signal;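 also: score merges 667 nm emission intensity with spot signal to noise over triplicate slides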
[18] = target: Follistatin-related protein 3 (Homo sapiens) (UniProt O95633); assay: FSTL3 binders on small-molecule microarrays, primary screen, biochemical, small-molecule microarray, 635 nm fluorescence (AID 1105); settings: FSTL3 binding, higher = more signal;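 also: score merges emission near 667 nm and signal to noise per printed spot across three slides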
[19] = target: Dickkopf-related protein 1 (Homo sapiens) (UniProt O94907); assay: DKK1 binders on small-molecule microarrays, primary screen, biochemical, small-molecule microarray, 635 nm fluorescence scan (AID 1106); settings: DKK1 binding, higher = more signal;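 also: score merges emission near 667 nm with signal to noise over three replicate slides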
[20] = test system: Inhibin beta A chain (activin A); assay: INHBA (activin A) binders on microarrays, primary screen, biochemical, small-molecule microarray, 635 nm fluorescence scan (AID 1107); settings: small-molecule microarray binding, higher = more signal;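 also: mouse activin A protein probed at 4.33 µg/mL on printed slides; score merges bound-protein fluorescence near 667 nm with spot signal-to-noise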

Chain of Torsin-1A-interacting protein 2 (Homo sapiens) (Q8NFQ8 whole entry, looked up): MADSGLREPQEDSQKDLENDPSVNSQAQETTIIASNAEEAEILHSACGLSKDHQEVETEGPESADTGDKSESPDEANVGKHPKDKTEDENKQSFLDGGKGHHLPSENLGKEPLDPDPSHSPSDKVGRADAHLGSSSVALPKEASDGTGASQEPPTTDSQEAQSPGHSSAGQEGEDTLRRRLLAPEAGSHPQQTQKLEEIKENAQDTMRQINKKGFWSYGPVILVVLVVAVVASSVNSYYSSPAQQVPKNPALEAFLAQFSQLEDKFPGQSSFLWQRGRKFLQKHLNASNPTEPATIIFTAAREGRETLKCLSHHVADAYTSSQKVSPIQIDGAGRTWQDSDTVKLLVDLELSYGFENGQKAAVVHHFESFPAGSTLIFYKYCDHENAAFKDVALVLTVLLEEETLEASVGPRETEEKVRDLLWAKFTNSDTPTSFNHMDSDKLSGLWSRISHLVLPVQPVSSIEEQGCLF
Chain of Epidermal growth factor receptor (Homo sapiens) (P00533 whole entry, looked up): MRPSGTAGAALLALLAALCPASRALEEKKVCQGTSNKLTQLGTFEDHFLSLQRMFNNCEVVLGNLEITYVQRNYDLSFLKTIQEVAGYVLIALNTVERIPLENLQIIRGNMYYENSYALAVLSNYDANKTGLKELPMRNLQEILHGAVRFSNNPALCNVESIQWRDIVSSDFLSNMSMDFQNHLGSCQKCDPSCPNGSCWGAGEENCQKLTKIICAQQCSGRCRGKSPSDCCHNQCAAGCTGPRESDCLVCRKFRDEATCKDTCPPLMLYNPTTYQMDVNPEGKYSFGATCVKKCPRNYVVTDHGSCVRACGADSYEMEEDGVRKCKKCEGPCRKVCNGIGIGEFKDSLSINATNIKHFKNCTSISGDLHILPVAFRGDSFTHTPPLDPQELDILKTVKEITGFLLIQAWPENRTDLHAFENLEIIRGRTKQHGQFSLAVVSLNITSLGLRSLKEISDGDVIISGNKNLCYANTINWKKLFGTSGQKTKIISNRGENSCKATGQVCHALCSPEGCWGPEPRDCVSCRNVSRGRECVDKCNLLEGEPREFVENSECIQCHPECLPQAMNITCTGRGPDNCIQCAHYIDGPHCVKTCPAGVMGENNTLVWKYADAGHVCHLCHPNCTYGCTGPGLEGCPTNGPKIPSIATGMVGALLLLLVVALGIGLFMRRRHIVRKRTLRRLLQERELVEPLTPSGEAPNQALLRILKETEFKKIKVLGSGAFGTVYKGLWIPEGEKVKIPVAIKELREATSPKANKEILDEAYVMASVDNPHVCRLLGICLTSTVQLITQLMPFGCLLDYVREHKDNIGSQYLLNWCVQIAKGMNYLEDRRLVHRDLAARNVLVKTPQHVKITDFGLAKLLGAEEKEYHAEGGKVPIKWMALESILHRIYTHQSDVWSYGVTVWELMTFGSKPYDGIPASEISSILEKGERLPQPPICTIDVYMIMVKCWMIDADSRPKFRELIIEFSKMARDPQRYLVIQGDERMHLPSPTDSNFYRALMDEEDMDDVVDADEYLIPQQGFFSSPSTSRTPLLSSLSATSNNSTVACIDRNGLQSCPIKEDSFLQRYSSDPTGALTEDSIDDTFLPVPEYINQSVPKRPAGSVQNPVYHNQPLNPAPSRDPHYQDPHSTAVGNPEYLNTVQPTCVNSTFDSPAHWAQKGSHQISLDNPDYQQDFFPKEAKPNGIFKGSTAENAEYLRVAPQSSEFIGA
Chain of Follistatin-related protein 3 (Homo sapiens) (O95633 whole entry, looked up): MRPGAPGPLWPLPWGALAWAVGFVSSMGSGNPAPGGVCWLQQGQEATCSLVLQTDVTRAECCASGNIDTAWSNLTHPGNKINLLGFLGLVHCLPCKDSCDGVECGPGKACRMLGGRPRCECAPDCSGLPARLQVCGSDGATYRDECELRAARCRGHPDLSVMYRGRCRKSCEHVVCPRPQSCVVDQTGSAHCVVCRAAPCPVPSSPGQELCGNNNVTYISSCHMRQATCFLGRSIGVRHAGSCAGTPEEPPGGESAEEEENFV
Chain of Fibroblast growth factor 10 (Homo sapiens) (O15520 whole entry, looked up): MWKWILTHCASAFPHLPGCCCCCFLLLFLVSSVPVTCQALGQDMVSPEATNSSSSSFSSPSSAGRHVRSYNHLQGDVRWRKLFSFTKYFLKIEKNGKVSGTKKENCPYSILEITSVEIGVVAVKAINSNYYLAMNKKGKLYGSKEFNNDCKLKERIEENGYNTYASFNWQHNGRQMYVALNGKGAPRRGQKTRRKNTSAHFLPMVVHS
Chain of Dickkopf-related protein 1 (Homo sapiens) (O94907 whole entry, looked up): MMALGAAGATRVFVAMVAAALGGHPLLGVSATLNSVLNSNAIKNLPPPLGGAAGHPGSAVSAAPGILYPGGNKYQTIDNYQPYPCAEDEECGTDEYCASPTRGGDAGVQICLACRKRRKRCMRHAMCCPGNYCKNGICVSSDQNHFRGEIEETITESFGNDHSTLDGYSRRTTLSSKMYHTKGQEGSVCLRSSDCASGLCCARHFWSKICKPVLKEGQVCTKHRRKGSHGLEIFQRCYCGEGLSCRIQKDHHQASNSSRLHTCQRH
Chain of Neurogenic locus notch homolog protein 3 (Homo sapiens) (Q9UM47 whole entry, looked up): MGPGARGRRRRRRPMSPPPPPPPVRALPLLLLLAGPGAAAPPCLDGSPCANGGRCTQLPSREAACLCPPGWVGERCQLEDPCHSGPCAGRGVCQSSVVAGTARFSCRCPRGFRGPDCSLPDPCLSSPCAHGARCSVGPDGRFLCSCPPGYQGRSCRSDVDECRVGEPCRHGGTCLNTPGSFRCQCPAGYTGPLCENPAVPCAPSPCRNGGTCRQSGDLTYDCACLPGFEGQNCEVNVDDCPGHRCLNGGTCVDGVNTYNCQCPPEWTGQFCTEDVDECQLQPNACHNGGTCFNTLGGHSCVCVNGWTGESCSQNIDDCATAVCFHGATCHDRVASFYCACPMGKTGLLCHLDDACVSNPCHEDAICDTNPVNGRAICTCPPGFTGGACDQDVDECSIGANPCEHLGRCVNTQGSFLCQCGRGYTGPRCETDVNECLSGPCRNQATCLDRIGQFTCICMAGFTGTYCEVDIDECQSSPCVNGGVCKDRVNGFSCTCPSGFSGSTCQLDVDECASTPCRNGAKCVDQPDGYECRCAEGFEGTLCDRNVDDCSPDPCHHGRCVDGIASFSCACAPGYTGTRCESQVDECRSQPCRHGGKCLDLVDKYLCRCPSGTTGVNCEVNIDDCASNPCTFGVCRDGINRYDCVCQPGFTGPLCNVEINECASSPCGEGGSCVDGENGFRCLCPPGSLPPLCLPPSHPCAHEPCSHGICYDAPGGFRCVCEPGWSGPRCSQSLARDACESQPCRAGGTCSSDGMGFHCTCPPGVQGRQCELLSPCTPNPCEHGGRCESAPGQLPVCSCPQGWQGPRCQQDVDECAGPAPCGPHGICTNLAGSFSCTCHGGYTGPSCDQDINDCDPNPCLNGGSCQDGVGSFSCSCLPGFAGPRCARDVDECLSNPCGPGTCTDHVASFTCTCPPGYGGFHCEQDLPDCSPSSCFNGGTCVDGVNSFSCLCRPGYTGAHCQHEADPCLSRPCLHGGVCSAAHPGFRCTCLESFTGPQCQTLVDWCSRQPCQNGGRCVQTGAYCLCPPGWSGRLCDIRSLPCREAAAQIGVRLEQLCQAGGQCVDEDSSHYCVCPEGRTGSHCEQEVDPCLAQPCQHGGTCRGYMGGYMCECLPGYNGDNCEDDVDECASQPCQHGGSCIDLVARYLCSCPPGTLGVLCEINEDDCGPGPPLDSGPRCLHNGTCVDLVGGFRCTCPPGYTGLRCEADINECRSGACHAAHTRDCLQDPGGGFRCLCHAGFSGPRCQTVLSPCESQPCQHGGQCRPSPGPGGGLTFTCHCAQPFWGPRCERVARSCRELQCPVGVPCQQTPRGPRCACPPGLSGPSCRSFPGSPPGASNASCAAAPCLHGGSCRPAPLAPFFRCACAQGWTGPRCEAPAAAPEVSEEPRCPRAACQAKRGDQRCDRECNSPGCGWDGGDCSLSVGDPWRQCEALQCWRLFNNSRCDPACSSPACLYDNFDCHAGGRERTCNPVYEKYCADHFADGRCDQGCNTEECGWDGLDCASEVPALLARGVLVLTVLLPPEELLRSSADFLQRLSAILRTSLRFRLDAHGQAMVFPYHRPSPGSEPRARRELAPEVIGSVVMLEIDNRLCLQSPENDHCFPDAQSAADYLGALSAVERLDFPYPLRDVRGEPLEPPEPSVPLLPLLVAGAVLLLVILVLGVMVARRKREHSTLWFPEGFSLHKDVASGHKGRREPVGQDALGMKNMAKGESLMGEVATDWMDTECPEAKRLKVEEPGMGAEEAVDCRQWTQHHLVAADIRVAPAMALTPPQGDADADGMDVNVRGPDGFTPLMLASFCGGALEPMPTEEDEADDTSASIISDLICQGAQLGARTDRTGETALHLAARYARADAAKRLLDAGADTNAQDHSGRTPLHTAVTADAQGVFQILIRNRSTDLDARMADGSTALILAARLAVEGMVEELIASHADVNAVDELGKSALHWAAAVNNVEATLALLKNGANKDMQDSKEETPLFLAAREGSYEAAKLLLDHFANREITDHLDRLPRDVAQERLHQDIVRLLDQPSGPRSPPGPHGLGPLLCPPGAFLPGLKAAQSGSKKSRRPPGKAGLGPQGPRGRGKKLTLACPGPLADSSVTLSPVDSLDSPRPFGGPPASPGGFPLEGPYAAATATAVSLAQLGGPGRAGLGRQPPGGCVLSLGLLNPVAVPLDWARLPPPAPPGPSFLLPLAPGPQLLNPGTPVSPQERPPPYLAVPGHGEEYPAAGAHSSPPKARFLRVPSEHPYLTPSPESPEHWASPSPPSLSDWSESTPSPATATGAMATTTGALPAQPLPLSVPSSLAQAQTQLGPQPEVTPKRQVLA

## COc1cc(NN2C(C(O)c3ccc(I)cc3)C=CC3C(=O)N(c4ccccc4)C(=O)C32)cc(OC)c1OC (stereo not given)
[1]
  composite z-score: 1.56
[2]
  z-score: 0.93 (inactive)
[3]
  z-score: -0.229 (inactive)
[4]
  z-score: 0.0332 (inactive)
[5]
  composite z-score: 3.56
[6]
  z-score: -0.699 (inactive)
[7]
  composite z-score: 0.25
[8]
  composite z-score: 0.218
[9]
  composite z-score: 1.05
[10]
  composite z-score: -0.0423
[11]
  composite z-score: 0.913
[12]
  composite z-score: 0.763
[13]
  composite z-score: 1.04
[14]
  z-score: -0.329 (inactive)
[15]
  composite z-score: 1.17
[16]
  composite z-score: 1.29
[17]
  composite z-score: 0.266
[18]
  composite z-score: 1.3
[19]
  composite z-score: -0.305
[20]
  composite z-score: 0.946

## COCCOC(=O)N1C(=O)[C@@]2(c3cc(C#Cc4ccc(OC)cc4)ccc31)[C@H](C(=O)NC[C@H](O)c1ccccc1)[C@H]1C(=O)O[C@H](c3ccccc3)[C@H](c3ccccc3)N1[C@@H]2c1ccc(OCCO)cc1
[1]
  composite z-score: 1.54
[2]
  z-score: 1.62 (inactive)
[3]
  z-score: 1.74 (inactive)
[4]
  z-score: 7.18 (inactive)
[5]
  composite z-score: 2.87
[6]
  z-score: 1.38 (inactive)
[7]
  composite z-score: -0.0412
[8]
  composite z-score: 1.32
[9]
  composite z-score: 1.04
[10]
  composite z-score: -0.0532
[11]
  composite z-score: 1.02
[12]
  composite z-score: -0.0284
[13]
  composite z-score: 0.236
[14]
  z-score: -1.31 (inactive)
[15]
  composite z-score: 1.36
[16]
  composite z-score: 1.3
[17]
  composite z-score: 0.384
[18]
  composite z-score: 0.863
[19]
  composite z-score: 0.324
[20]
  composite z-score: 0.269

## COC(=O)C(CC#Cc1ccc2c(c1)[C@]1(C(=O)N2)[C@H](C(=O)Nc2nc3ccccc3s2)[C@H]2C(=O)O[C@H](c3ccccc3)[C@H](c3ccccc3)N2[C@@H]1c1ccc(OCCO)cc1)C(=O)OC
[1]
  composite z-score: 1.55
[2]
  z-score: -0.442 (inactive)
[3]
  z-score: -0.144 (inactive)
[4]
  z-score: 1.37 (inactive)
[5]
  composite z-score: 3.18
[6]
  z-score: 2.96 (inactive)
[7]
  composite z-score: 0.0973
[8]
  composite z-score: 1.59
[9]
  composite z-score: 1.08
[10]
  composite z-score: 0.0766
[11]
  composite z-score: 0.912
[12]
  composite z-score: 0.277
[13]
  composite z-score: 0.575
[14]
  z-score: -1.25 (inactive)
[15]
  composite z-score: 1.15
[16]
  composite z-score: 1.21
[17]
  composite z-score: 0.468
[18]
  composite z-score: 1.19
[19]
  composite z-score: 0.344
[20]
  composite z-score: 0.519

## C=C(CCCC)C(=O)CC[C@H](OC(=O)c1ccccc1-c1ccccc1C(=O)O)c1ccccc1OCCO
[1]
  composite z-score: 0.774
[2]
  z-score: 0.604 (inactive)
[3]
  z-score: -0.659 (inactive)
[4]
  z-score: -0.918 (inactive)
[5]
  composite z-score: 0.189
[6]
  z-score: 1.07 (inactive)
[7]
  composite z-score: -0.183
[8]
  composite z-score: 0.512
[9]
  composite z-score: -0.025
[10]
  composite z-score: -0.162
[11]
  composite z-score: 0.855
[12]
  composite z-score: -0.475
[13]
  composite z-score: -0.336
[14]
  z-score: 2.02 (inactive)
[15]
  composite z-score: 0.271
[16]
  composite z-score: -0.218
[17]
  composite z-score: -0.226
[18]
  composite z-score: -0.279
[19]
  composite z-score: 0.145
[20]
  composite z-score: 1.28
